Sm TGR block = inhibitors of Schistosoma mansoni thioredoxin glutathione reductase; Q962Y6; purified TGR, DTNB reduction, TNB absorbance 405 nm; Potency, µM (doses to about 114 µM), for inactives: at the top dose activity change, negative = inhibition, hits mostly inhibitors; 3% of 360,000 active; AID 485364; note: potency is the fitted concentration of half-maximal effect; % is set by controls: 0 for no effect and ±100 for the full control effect; nearly all actives have a fitted effect of over 60% in size
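Kinetic colorimetric format: TGR-catalysed, NADPH-driven DTNB reduction monitored via TNB absorbance. Enzyme dispensed at 20 nM; compound exposure 15 min at room temperature before reaction start.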
Pf growth 96h = P. falciparum growth inhibition at 96 hour, primary screen for plastid delayed-death inhibitors | P. falciparum luciferase reporter growth, 96 h | Potency, µM (doses to about 28.7 µM), inactives show top-dose activity change, negative = inhibition, hits mostly inhibitors | 6.9% of 320,000 active; note: potency is the fitted concentration of half-maximal effect; % is set by controls: 0 for no effect and ±100 for the full control effect
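Erythrocytes infected with luciferase-expressing P. falciparum were dispensed at 2% hematocrit and 0.05% parasitemia (final), then incubated with compounds 96 hours at 37 C in 5% CO2. Luminescence after detection reagent addition reported growth.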
NS1 inh = influenza NS1 inhibition | Potency, µM (highest dose often 46.1 µM), for the others: top-dose activity, positive = more growth | 0.4% of 270,000 active; calls by dose curve; note: potency is the fitted concentration of half-maximal effect; actives are rising curves; nearly all actives have a fitted effect of over 50% in size
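Read-out: OD600 growth recovery of NS1-expressing budding yeast. Cells grown overnight at 30C in -URA glucose medium, washed, resuspended and diluted 1:100 in 2% galactose assay medium, pH 6.0. Same strain lacking NS1 served as positive control.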
Pf growth 48h = P. falciparum growth inhibition at 48 hours (one generation). P. falciparum luciferase growth in erythrocytes, 48 h. Potency, µM (series often up to 28.7 µM), inactives show top-dose activity change, negative = inhibition, hits mostly inhibitors. AID 504832. 5.9% of 310,000 active; note: potency is the fitted concentration of half-maximal effect; % is set by controls: 0 for no effect and ±100 for the full control effect
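Firefly luciferase activity from engineered P. falciparum reports growth; inhibitors lower the luminescent signal. Cultures contained 2% hematocrit erythrocytes at 0.1% final parasitemia.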
Cycloheximide cs = counter-screen hit for Shiga toxin inhibitors, cycloheximide; cell reporter, cycloheximide protein synthesis inhibition counterscreen; max response, %; 12% of 300,000 active; in the data active = max response mostly above about 13%, no sharp cut-off; inactive = mostly below about 14%; note: read at 38.3 µM for the half of the compounds with a filed dose; 0% is about no effect
Shiga inhibitor = inhibitors of Shiga toxin in Vero cells | inhibition, % at 38.7 µM | Vero cells, Shiga toxin protein synthesis inhibition reporter | 9.2% of 290,000 active | AID 2315; in the data active = inhibition mostly above about 28%, no sharp cut-off; inactive = mostly below about 43%; note: 0% is about no effect
Active calls of the source: *; ? = inconclusive; nt = not tested or not shown; + = active, no number; [ ] = remark or other dose. Rows were chosen to be rich in hits. Some 21% of all compounds tested hit in one or more screens of this group. Unless noted, calls come from the whole dose curve; as a rule, active = well fitted curve in the direction sought with a large enough effect; inconclusive = small, poorly fitted or top-dose-only effect, or another doubt; inactive = no such curve, though single readings can be large; an effect the other way counts as inactive or inconclusive.

SMILES | Sm TGR block | Pf growth 96h | NS1 inh | Pf growth 48h | Cycloheximide cs | Shiga inhibitor
NS(=O)(=O)c1ccc(NC(=O)Nc2ccc3c(c2)OCO3)cc1 | 2% | ? | 21% | ? | 41* | 96*
CCOC(=O)C1CCCN(C(c2ccccn2)c2c(C)[nH]c3ccccc23)C1 (stereo unspecified) | 0.32µM* | ? | nt | 10% | 9 | -5
Cc1ccccc1OCC(=O)Nc1ccc2c(c1)Cc1ccccc1-2 | 3% | ? | 5% | ? | 18 | -10
Cc1nccc2[nH]c(=O)c(C(=O)NC3CCN(Cc4ccccc4)CC3)cc12 | nt | nt | 26% | nt | nt | nt
O=C(Cc1ccccc1)Nc1scc(-c2ccccc2)c1C(=O)N1CCOCC1 | -6% | ? | -2% | nt | 2 | 17
CSc1ccccc1NC(=O)CN(C)CC(=O)Nc1c(F)cccc1F | -8% | 1% | 10% | 6% | -3 | 24
CC(Oc1ccccc1)C(=O)NNC(=O)c1ccccn1 (stereo unspecified) | 8% | ? | -9% | 9.3µM* | 5 | 19
COc1ccc2c(C)nc(Nc3nc(C)c(C)c(=O)[nH]3)nc2c1 | 12% | ? | -3% | 89% | 48* | 25
Cc1ccccc1N1C(=O)C(Cl)=C(N2CCN(c3ccccc3)CC2)C1=O | 0% | 3.7µM* | -8% | 0% | 1 | -8
CC(C)(C)c1ccc(-c2noc(-c3ccno3)n2)cc1 | 20% | 304% | -9% | 439% | 51* | 82*
O=C(O)c1c2c(nc3ccccc13)/C(=C/c1cccc([N+](=O)[O-])c1)CCC2 | -2% | 23% | 9% | 28% | 5 | 8
CCc1ccc(CN2CCC(CO)(CC3CCCCO3)CC2)o1 (stereo unspecified) | 0% | 13% | 3% | 3% | -1 | -1
CCc1ccc(C(=O)N/N=C/c2ccc(Cl)cc2Cl)nc1 | 1% | 25% | 5% | 67% | 18* | 24
CCN(C(=O)COC(=O)c1oc2ccc(OC)cc2c1C)C1CCS(=O)(=O)C1 (stereo unspecified) | 4% | 14% | nt | 52% | nt | nt
Nc1nc(NCCOCCO)nc(N2CCCCCC2)c1[N+](=O)[O-] | 0% | -22% | -2% | -28% | -2 | -5
COc1ccc(N(CC(=O)Nc2ccccc2C(=O)N2CCOCC2)S(=O)(=O)c2ccc(F)cc2)cc1 | 10% | 10µM* | -14% | -1% | 5 | 1
COc1ccc(C2=Nn3c([n+](C)c4ccccc43)SC2)cc1 | 12% | -23% | -1% | 0.83µM* | 3 | -3
C(=N\Nc1nc2ccccc2s1)/c1ccco1 | 6% | 26% | 4% | 111% | 44* | 45*
O=C(Nc1ccccn1)c1cc(-c2cccc(Cl)c2)nc2ccccc12 | 10% | 43% | 12% | 3.3µM* | -2 | 17
CC1Oc2ccccc2C=C1/C=N/NC(=O)c1ccccc1O (stereo unspecified) | -11% | ? | -8% | 3.7µM* | 43* | +
COc1ccc(/C=C/C(=O)N2CCNC(=O)C2)c(OC)c1 | 2% | 64% | 6% | 37% | 14* | 27
COc1ccc(NC(=O)Cc2ccccc2)cn1 | -2% | 5.2µM* | nt | 33% | 0 | 47
Cc1ccc(C(=O)Nc2ccc(C(=O)N/N=C/c3ccncc3)cc2)cc1 | 0% | -13% | nt | 23% | 18 | 12
Cc1c(C2(c3c(C)n(C)n(-c4ccccc4)c3=O)C(=O)Nc3ccc(F)cc32)c(=O)n(-c2ccccc2)n1C | -12% | nt | 19% | -23% | 5 | 4
CCS(=O)(=O)c1nc(S(=O)(=O)c2ccc(C)cc2)c(N2CCC(C)CC2)s1 | -7% | -27% | -22% | ? | -1 | 2
SMILES | Sm TGR block | Pf growth 96h | NS1 inh | Pf growth 48h | Cycloheximide cs | Shiga inhibitor
CC(C)(C)c1cccc(Cn2nnc3ccccc32)c1O | -4% | ? | nt | 9.3µM* | nt | nt
O=C(O)c1ccc(-c2ccc(OS(=O)(=O)c3ccccc3F)cc2)cc1 | 3% | 23% | -21% | 41% | 19* | 65*
CCCCn1c(SCC(=O)c2ccccc2)nc2c(sc3ccccc32)c1=O | -8% | nt | nt | nt | nt | nt
CCOc1ccccc1N1CCN(CC(=O)N(C2CCCC2)C2CCS(=O)(=O)C2)CC1 (stereo unspecified) | -3% | -24% | nt | -4% | nt | nt
CC1=Nc2ccccc2N=C(NC(=O)/C=C/C(=O)O)C1c1ccccc1 (stereo unspecified) | 0% | 47% | 1% | 55% | 40* | 77*
CC(=O)c1c(C)[nH]c(C(=O)Nc2ccc(Cl)cc2F)c1C | 6% | 20% | 1% | 63% | 32* | 116*
COCC(=O)Nc1ccccc1C(=O)Nc1ccc(OC)cc1 | -21% | 24% | -1% | 92% | 22* | 51*
COC(=O)C1CCN(C(=O)CCCOc2ccccc2)CC1 | -4% | -3% | ? | 194% | 20* | 42*
O=C(Nc1ccnc(-c2ccncc2)n1)c1ccccc1Cl | 7% | 38% | nt | -9% | -3 | -9
Cc1ccc(CSc2ncn(-c3ccccc3)n2)cc1 | -4% | ? | -117% | nt | 36* | 86*
COc1ccccc1CN1CC(C(=O)NCc2ccc(C)c(F)c2)CCC1=O (stereo unspecified) | 4% | ? | 0% | 0% | -2 | 13
Cc1c(C(=O)NCc2ccc(OC(C)C)cc2)sc2ncnc(N(C)C3CCCCC3)c12 | 12% | nt | nt | nt | nt | nt
O=C(NC(=S)NNC(=O)c1cccs1)c1ccco1 | -15% | ? | -122% | ? | 29* | 19
Cc1ccc(C=C2C(=O)c3ccccc3C2=O)s1 | 0% | 12µM* | -50% | nt | 56* | 45*
CC1(NC(=O)c2ccccc2)CCN(CCCc2ccccc2)C1=O (stereo unspecified) | 8% | ? | nt | 26% | nt | nt
O=C(/C=C/c1ccccc1Cl)Nc1nc(-c2cccs2)ns1 | -2% | nt | nt | nt | nt | nt
O=[N+]([O-])c1ccccc1CNC(Cc1ccccc1)c1ccccc1 (stereo unspecified) | 9% | -13% | 3% | nt | 6 | -3
Cc1nn(CC(=O)NCc2ccc(-n3cccn3)cc2)c(C)c1[N+](=O)[O-] | 1% | -27% | 0% | 5% | -4 | -3
N#Cc1cc2c(nc1SCc1ccccc1)CCC2 | 0% | 2% | -1% | 30% | 1 | -29
Cc1ccc(NC(=O)NNc2cccc(Cl)n2)cc1 | -4% | ? | 4% | 9% | 2 | -8
Cc1cc(C(=O)COC(=O)c2ccc([N+](=O)[O-])o2)c(C)n1CC1CCCO1 (stereo unspecified) | 35µM* | 2% | -7% | 47% | 49* | 123*
CC(C)CC(=O)Nc1cc(-c2ccccc2F)nn1-c1ccccc1 | 1% | nt | nt | nt | nt | nt
